Rows were chosen to be rich in hits. Some 1.9% of all compounds tested hit in one or more screens of this group.
Integrin act MD: qHTS for Activators of Integrin-Mediated Alleviation for Muscular Dystrophy; alpha7betagal myoblasts, beta-gal FDG fluorescence, 48 h; Potency, µM (doses to about 38.3 µM), for inactives: at the highest dose activation, most hits filed as activators; hit rate 0.064% among 350,000;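 note: potency is the fitted concentration of half-maximal effect; 100% = response of the positive control SU9516; nearly all actives have a fitted effect of over 60% in size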
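Alpha7betagal+/- myoblasts (passage 13) were plated 16-24 hr, then exposed to compounds (1:260 dilution of DMSO stock) for 48 hours at 37C. After MPER lysis, β-galactosidase reporter activity was read as FDG fluorescence (ex 480/em 540) after 30 minutes.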
USP2a block: qHTS Assay for Inhibitors of Ubiquitin-specific Protease USP2a Using CHOP2 as the Reporter; Ubiquitin carboxyl-terminal hydrolase 2 (Homo sapiens), O75604; USP2 core, Ub-CHOP2 coupled fluorogenic reporter, 485/531; Potency, µM (titrated, usually from 38.3 µM), for inactives: at the top dose activity change, negative = inhibition, most hits filed as inhibitors; hit rate 0.01% among 330,000;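 note: potency is the fitted concentration of half-maximal effect; plate controls were DMSO wells for no effect and full inhibition by NEM control for full effect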
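USP2 core (10nM final) preincubated 30min RT with compound in 20mM Tris-HCl pH 8.0, 2mM CaCl2, 2mM beta-mercaptoethanol, 0.05% CHAPS; 25nM Ub-CHOP2 plus 25nM reporter substrate added, fluorescence (Ex485/Em531) read after 60min.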
PKM2 act: qHTS Assay for Activators of Human Muscle isoform 2 Pyruvate Kinase. Pyruvate kinase PKM (Homo sapiens), P14618. purified PKM2, Kinase-Glo ATP luminescence, activation; response scale: 0% is enzyme alone, no compound. Potency, µM (top dose mostly 57.5 µM), for the others: at the highest dose activation, usual class: activators. hit rate 0.34% among 260,000; note: potency is the fitted concentration of half-maximal effect; % is set by controls: 0 for no effect and ±100 for the full control effect; nearly all actives have a fitted effect of over 55% in size
Target sequence (P14618 whole entry, looked up, canonical isoform): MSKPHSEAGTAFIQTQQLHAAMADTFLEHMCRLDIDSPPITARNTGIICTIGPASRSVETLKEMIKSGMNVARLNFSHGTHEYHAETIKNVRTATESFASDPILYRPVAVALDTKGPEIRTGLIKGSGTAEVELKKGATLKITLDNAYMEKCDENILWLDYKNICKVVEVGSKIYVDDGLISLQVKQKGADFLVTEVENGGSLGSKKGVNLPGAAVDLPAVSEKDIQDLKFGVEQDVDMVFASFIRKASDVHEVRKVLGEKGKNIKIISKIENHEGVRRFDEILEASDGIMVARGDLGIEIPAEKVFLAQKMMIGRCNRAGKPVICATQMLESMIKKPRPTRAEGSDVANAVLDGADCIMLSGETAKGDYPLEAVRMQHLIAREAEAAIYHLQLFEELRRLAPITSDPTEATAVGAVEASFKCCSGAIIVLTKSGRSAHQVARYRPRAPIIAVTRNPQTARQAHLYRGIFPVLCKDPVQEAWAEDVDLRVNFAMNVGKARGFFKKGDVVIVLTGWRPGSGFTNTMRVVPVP
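ATP formation by purified human PK-M2, quantified via coupled luciferase luminescence after 1 h at room temperature with 0.1 mM ADP and 0.5 mM PEP final.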
IL-2 act: qHTS of IL-2 Activators; IL-2 activation reporter assay, cell-based qHTS; stimulated with anti-CD3/CD4/CD28 beads; in transgenic mouse T cells; activation, % (series mostly up to about 46 µM); hit rate 0.065% among 360,000; AID 652025, 2013; in the data active = activation above about 50%; inconclusive = mostly about 30% to 49%; note: 0% is about no effect
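Unstimulated transgenic mouse T cells, 750 per well, received compound and, after 60 minutes, anti-CD3/anti-CD4 bead plus anti-CD28 stimulation. EGFP and DsRed were quantified after 18 hours.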
Pin1 inh: qHTS Assay to Find Inhibitors of Pin1. Potency, µM (top dose mostly 115 µM), without a hit: top-dose activity, negative = inhibition, hits mostly inhibitors. hit rate 0.009% among 390,000. AID 504891, 2011. Pin1 FP peptide displacement, HiFluor488, 10 min; active = well fitted inhibition curve with a large enough effect in the polarisation, with a control signal flat, not every such curve was filed as active; inconclusive = small, poorly fitted or top-dose-only effect, or effect the other way, or a change in a side signal; inactive = no such curve, though single readings can be large or run the other way; the % refers to the polarisation; note: potency is the fitted concentration of half-maximal effect; % is set by controls: 0 for no effect and ±100 for the full control effect
ClpP mod: qHTS Assay for Activators of ClpP; Potency, µM (series often up to 57.5 µM), for the others: top-dose activity change, negative = active; purified B. subtilis ClpP, FRET peptide cleavage, 20 min; hit rate 1.9% among 340,000; AID 651965, 2013; ATP-dependent Clp protease proteolytic subunit (Bacillus subtilis (strain 168)), P80244; active = well fitted falling curve with a large enough effect; inconclusive = small, poorly fitted or top-dose-only effect; inactive = no such curve, though single readings can be large or run the other way; note: potency is the fitted concentration of half-maximal effect; the source files actives as falling curves though it sought activators and does not explain the sign; nearly all actives have a fitted effect of over 65% in size
Target sequence (P80244 whole entry, looked up): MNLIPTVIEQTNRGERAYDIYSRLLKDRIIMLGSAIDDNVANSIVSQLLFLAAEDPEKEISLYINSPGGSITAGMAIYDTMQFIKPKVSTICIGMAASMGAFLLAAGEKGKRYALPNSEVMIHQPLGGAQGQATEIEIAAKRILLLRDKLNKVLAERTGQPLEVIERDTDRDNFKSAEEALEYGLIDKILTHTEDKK
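FRET quenching reversal measured ClpP activation: 10 microg/mL B. subtilis ClpP at pH 8 with the FRET-FV decapeptide, read at 430 nm after 320 nm excitation. The 20-min minus 0-min signal was scaled between DMSO/no-enzyme wells and ADEP (5.8 microM final).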
* = called active by the depositor; ? = inconclusive; / = not tested or not shown; ! = not confirmed by another sample; [ ] = dose if it differs, or a comment. Unless noted, calls come from the whole dose curve; as a rule, active = well fitted curve in the direction sought with a large enough effect; inconclusive = small, poorly fitted or top-dose-only effect, or another doubt; inactive = no such curve, though single readings can be large; an effect the other way counts as inactive or inconclusive.

SMILES	Integrin act MD	USP2a block	PKM2 act	IL-2 act	Pin1 inh	ClpP mod
O=C(NCCCc1ccccc1)c1nn(-c2ccccc2)nc1CO	/	/	/	/	?	-13.9%
COC(=O)c1[nH]c2ccc(C)cc2c1NC(=O)CN1CCN(c2ccccc2)CC1	-46.3%	-2.0%	6.5%	-1.4	-0.1%	22.4µM*
O=C(Cc1ccc(F)cc1)NO	/	/	/	/	/	-1.6%
Cc1ccccc1S(=O)(=O)Oc1ccccc1C(=O)Oc1ccccc1	-10.7%	-0.3%	-0.7%	-6.3	3.3%	25.1µM*
CN(C)/C=N/c1nc2c(ncn2C2CC(O)C(CO)O2)c(=O)[nH]1 (stereo not given)	/	/	/	/	-14.5%	-0.9%
CN=c1scc(-c2ccccc2F)n1/N=C/c1ccc(O)c(O)c1O	-50.0%	12.6µM*	/	-0.7	?	0.2%
Cc1cccc(-c2noc(CN(C(=O)C34CC5CC(CC(C5)C3)C4)C(C)C)n2)c1	36.0%	0.6%	-1.2%	-3.9	-5.0%	31.6µM*
CCn1cc(C(=O)Nc2ccc(OC)c(S(=O)(=O)N3CCCCC3)c2)c(=O)c2ccc(C)nc21	28.2%	1.2%	0.5%	-2.8	2.2%	31.6µM*
Nc1c(Br)cc(C=O)cc1Br	/	/	/	/	/	-3.0%
CC(=O)N1CCc2cc(S(=O)(=O)Nc3cccc(C(F)(F)F)c3)ccc21	-38.1%	-0.7%	25.1µM*	-2.4	?	-0.3%
COc1ccc(CCSc2n[nH]c(C(C)C)n2)cc1	/	/	/	/	/	-0.5%
CNC(=O)c1c(NC(=O)c2ccc(S(=O)(=O)N(C)c3ccccc3)cc2)sc2c1CCN(C(C)C)C2	-14.9%	0.7%	0.4%	62.1*	?	-1.2%
COc1ccc(-c2nnc3n2N=C(c2cc(OC)ccc2OC)CS3)c(OC)c1	/	/	/	/	-3.7%	/
Cn1c(SCC(=O)Nc2nc3ccccc3s2)ncc(C(=O)Nc2ccc(Cl)cc2)c1=O	/	/	/	/	-4.9%	22.4µM*
CNc1c(Br)cc(C(O)C2=CCc3ccccc32)cc1Br (stereo not given)	/	/	/	/	/	-0.6%
COc1cccc(-c2cc(C(=O)Nc3ccncc3)c3ccccc3n2)c1	1.8%	5.1%	-0.3%	-4.8	-1.7%	12.6µM*
COc1cc(/C=C/C(=O)Nc2nc3ccc(S(=O)(=O)N(C)C)cc3s2)cc(OC)c1OC	8.3%	-6.1%	-1.3%	0.1	52.7%	7.94µM*
CCOC(=O)c1c(-c2ccccc2)nc2c(C)cccn12	2.5%	1.0%	0.3%	-0.3	-4.6%	-6.3%
O=C(Cc1ccc([N+](=O)[O-])cc1)Nc1nnc(C2CC2)s1	-1.8%	2.6%	-1.7%	-0.7	19.4%	25.1µM*
Cc1ccc2[nH]c(=O)c(CN(CCO)Cc3nnnn3Cc3ccccc3)cc2c1	/	/	/	/	1.2%	-28.6%
O=C(Nc1cccc(Nc2ccccc2)c1)c1cnn2c1NC(=C1CC1)C=C2C(F)F	/	/	/	/	/	-4.1%
COc1ccc(NC(C)c2cc(Cl)ccc2O)cc1 (stereo not given)	6.2%	0.0%	-2.2%	-0.5	-16.7%	3.16µM*
COC(=O)Nc1c(-c2ccccc2)nc2ccc(C)cn12	24.9%	1.5%	-2.7%	-0.1	-2.0%	-0.7%
CCCn1c(-c2ccc(F)cc2)nc2c(NCCCN3CCOCC3)nc(C)nc21	/	/	0.5%	/	/	/
CCOc1cccc(C(=O)NC2CCCCC2)c1	19.4%	3.2%	-4.7%	-0.6	-0.4%	-0.4%
SMILES	Integrin act MD	USP2a block	PKM2 act	IL-2 act	Pin1 inh	ClpP mod
O=c1cc(-c2ccccc2)[nH]c2nc3ccccc3n12	-17.5%	-1.0%	-31.9%	0.4	26.1%	11.2µM*
COc1ccccc1NC(=O)c1cc2c(=O)n(C)c3ccccc3c2n1C	12.1%	-1.1%	-2.3%	-0.1	?	?
COc1ccc2cc3cc(C(=O)N4CCN(Cc5ccc6c(c5)OCO6)CC4)oc3nc2c1	-20.2%	3.4%	3.2%	-2.4	28.2%	31.6µM*
CC(=O)NC(c1cc(F)c2cccnc2c1O)C(C)C (stereo not given)	/	-0.9%	/	/	/	/
NC(=O)Nc1ccc(/C=C2\C=Cc3ccccc32)cc1	/	/	/	/	/	-6.6%
CCCN1CNc2c(c(=O)[nH]c(=S)n2CCc2cccc(Cl)c2Cl)C1	/	/	/	/	0.7%	-3.7%
COc1ccccc1C(=O)NC(CCSC)C(=O)NNC(=O)c1ccccc1O (stereo not given)	-20.0%	3.2%	/	0.7	0.2%	?
Cc1ccc2c(ccc[n+]2CC(=O)c2ccccc2)c1	21.7%	4.4%	-2.1%	1.6	?	17.8µM*
Cc1ccc(CSc2nn3c(=O)c(C)nnc3s2)cc1	-5.5%	2.3%	28.2%	0.0	-9.1%	-1.8%
O=C(Nc1cccnc1)c1cccc(-c2cc3ccccc3oc2=O)c1	-8.1%	1.8%	-2.4%	-3.1	60.2%	/
CN1CCN(CC(=O)Nc2ccccc2C(F)(F)F)CC1	12.3%	-19.4%	-2.0%	3.2	-4.8%	2.4%
COc1ccccc1NC(=O)CSc1nc(-c2ccc(C(C)(C)C)cc2)c(C#N)c(=O)[nH]1	/	/	/	/	/	-1.4%
Cc1cc(F)ccc1S(=O)(=O)Nc1ccccc1C(=O)Nc1ccccc1-c1nc2ccccc2[nH]1	-64.3%	-7.6%	3.0%	-0.8	18.3%	31.6µM*
O=S(=O)(c1ccc(Cl)cc1)N1CCN(c2nc(-c3cccs3)nc3ccccc23)CC1	-9.0%	-10.6%	1.9%	0.2	32.0%	20µM*!
CN1CCc2c(sc3nc(SCC(N)=O)n(-c4ccccc4)c(=O)c23)C1	-12.1%	-1.5%	-1.4%	0.3	?	28.2µM*
COc1cc2c(cc1NC(=O)COc1ccccc1OC)oc1ccccc12	-15.1%[7.66 µM]	1.2%	-2.3%	-1.8	0.8%	25.1µM*
CCc1ccccc1NC(=O)c1sc2nc(C)cc(C)c2c1N	-23.2%	-1.3%	1.1%	0.0	-0.2%	31.6µM*
CC1(C)Cc2c(cnn2-c2ccccc2)-c2c1c1ccccc1n2CC(O)CCl (stereo not given)	-23.3%	-6.7%	0.0%	0.1	6.7%	22.4µM*
Cc1cccc(S(=O)(=O)NC2CCN(C#N)C2)c1 (stereo not given)	/	/	/	/	4.2%	/

Compound activity as filed in PubChem BioAssay.
